Assay [1] is described as follows: inhibitors of TNFa-induced NFkB p65 translocation, primary screen, imaging, HUVEC, MLSMR starter and 10KST1 sets (AID 438;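 active = inhibition above 20% together with a positive visual image hit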;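 note: compound added about 3h40 before a 20 min TNFalpha stimulation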;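 for inhibition: signal is the nuclear over cytoplasmic p65 intensity ratio per well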). The note with it: HUVEC TNFa-induced p65 nuclear translocation; cell count: measured here: nuclei count (cytotoxicity indicator), at 2.08 µM; inhibition: at 2 µM, stronger effect = higher value, 0% TNFa-plus-vehicle, 100% no-TNFa wells.
Assay [2] in a line: inhibitors of mutant huntingtin aggregation, primary screen, imaging, exon1htt(103Q)mCFP cells, high-content imaging (AID 483).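 For nuclei count: percent of the per-plate median nuclei count of sample wells.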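 Note: compound exposure lasted 3 days before fixation.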 Conditions: exon1htt(103Q)mCFP cell line, aggregate imaging, at 2 µM; inhibition of aggregation: stronger effect = higher value; nuclei count: measured here: cell count, toxicity.
A short description of assay [3]: inhibitors of E-selectin induction by TNFa, primary screen, imaging, HUVEC, immunofluorescence, MLSMR starter and 10KST1 sets (AID 487;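 active = visually confirmed hit in the image check and inhibition above 20%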;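 for inhibition: signal is fraction of cell area covered by stained E-selectin grains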;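 for nuclei count: 100% = median nuclei count of all wells on the same plate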). Conditions: HUVEC TNFalpha-induced E-selectin immunofluorescence imaging, at 2 µM; inhibition: stronger effect = higher value; nuclei count: measured here: cell number, toxicity.
Assay [4] addresses Voltage-gated potassium channel subunit beta-2 (Rattus norvegicus) (UniProt P62483). Kind of assay: KvBeta enzyme negative modulators, primary screen, biochemical, NADPH fluorescence (AID 622;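 active = fluorescence slope higher than the sample average by over 3 SD, cut at about -0.22 in these data, passing the limit was not always enough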;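 note: slope of raw intensity against log time taken from 70 to 1610 s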). Conditions: recombinant KvBeta, 4-cyanobenzaldehyde reduction, at 10 µM, stronger effect = higher value.
For assay [5] the target is unchanged. Description: KvBeta positive modulators, primary screen, biochemical, NADPH fluorescence (AID 623;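 active = NADPH fluorescence slope more negative than the mean of all samples by about 3 SD, 99.7% confidence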;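 note: fluorescence intensity change per second fitted from 20 to 320 s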). The note with it: Recombinant KvBeta, NADPH fluorescence decrease slope, 10 min; at 10 µM; stronger effect = lower value.
Assay [6] concerns the target Alpha-2C adrenergic receptor (Homo sapiens) (UniProt P18825). Description: modulators of alpha2C/GIRK thallium flux, primary screen, cell-based, HEK293 alpha2C/GIRK1/2 (AID 624;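 active = fluorescence slope after compound addition differing from the mean of all screened samples at 99.7% confidence, in either direction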;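 note: slope of fluorescence ratio to pre-addition baseline per second over 15 to 24 s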). The note with it: thallium flux BTC fluorescence, at 10 µM, actives lie on both sides.
Assay [7] in a line: inhibitors of Sendai virus-induced IRF3 signaling, primary screen, TLR/RLR signaling modifier project, cell-based, Sendai virus stimulus, luciferase, 10K MLSCN set (AID 602276;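 active = inhibition at or above 50% at 10 µM; inactive = inhibition below 50%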;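 note: firefly luciferase from ISG56 promoter only with Renilla not read in this screen; 0% = Sendai virus plus DMSO and 100% = medium plus DMSO without virus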). Conditions: HEK293 RL24 IRF3 luciferase reporter, at 10 µM, stronger effect = higher value. (In general: Reporter assays use an easily measured gene product as a stand-in for the process of interest.)
The nature of assay [8]: inhibitors of poly I:C-induced TLR3 signaling, primary screen, cell-based, poly I:C stimulus, luciferase, 10K MLSCN set (AID 602277;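 active = inhibition of the reporter signal at or above 50%; inactive = inhibition below 50%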). Conditions: HEK293-TLR3 RL24 IRF3 luciferase reporter, at 10 µM, stronger effect = higher value.

We go through 14 compounds from PubChem BioAssay.

A word on the inhibition: it is the change of the read-out against control, counted positive when it falls.

Activity calls are given as the source filed them.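 Rule for the calls, unless noted: active = visual image review flags a hit and inhibition of aggregation exceeds 20%; inconclusive = visual hit but inhibition at or below 20%; inactive = no hit on visual image review.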

Sequence of Voltage-gated potassium channel subunit beta-2 (Rattus norvegicus) (P62483 whole entry, looked up): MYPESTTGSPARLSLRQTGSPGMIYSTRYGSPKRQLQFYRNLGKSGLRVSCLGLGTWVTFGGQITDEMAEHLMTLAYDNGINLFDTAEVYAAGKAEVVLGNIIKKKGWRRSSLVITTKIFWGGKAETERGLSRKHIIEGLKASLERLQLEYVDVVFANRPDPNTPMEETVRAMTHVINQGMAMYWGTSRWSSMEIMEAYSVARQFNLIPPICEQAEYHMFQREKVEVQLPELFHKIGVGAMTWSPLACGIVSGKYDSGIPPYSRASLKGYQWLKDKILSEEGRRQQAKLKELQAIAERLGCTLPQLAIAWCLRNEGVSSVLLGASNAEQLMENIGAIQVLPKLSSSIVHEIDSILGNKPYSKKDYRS
Sequence of Alpha-2C adrenergic receptor (Homo sapiens) (P18825 whole entry, looked up): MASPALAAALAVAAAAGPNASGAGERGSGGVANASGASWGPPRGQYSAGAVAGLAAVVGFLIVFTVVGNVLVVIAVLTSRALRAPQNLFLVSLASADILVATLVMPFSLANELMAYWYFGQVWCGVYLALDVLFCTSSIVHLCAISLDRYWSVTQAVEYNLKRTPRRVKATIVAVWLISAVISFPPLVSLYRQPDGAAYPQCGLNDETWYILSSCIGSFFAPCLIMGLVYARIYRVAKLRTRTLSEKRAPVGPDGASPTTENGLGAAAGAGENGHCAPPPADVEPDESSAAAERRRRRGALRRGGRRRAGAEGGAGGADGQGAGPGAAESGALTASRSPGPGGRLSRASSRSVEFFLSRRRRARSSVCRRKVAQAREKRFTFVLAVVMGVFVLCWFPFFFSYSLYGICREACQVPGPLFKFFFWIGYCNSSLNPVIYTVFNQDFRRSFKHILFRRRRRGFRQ

Consider `Cc1cccc(-n2nnnc2SCc2csc(-c3ccccc3)n2)c1`, for which the cell count in assay [1] was 413. Also, the inhibition in assay [1] is 2.9% (inactive); in assay [3], -106% (inactive); in assay [7], 9.28% (inactive); in assay [8] it was 6.25% (inactive). In assay [2], the inhibition of aggregation is -8.3% (inactive). For the same compound, the nuclei count is 125% in assay [2] and 127% in assay [3]. Also, in assay [4], the fluorescence slope was -0.502 (inactive). For the same compound, the NADPH fluorescence slope in assay [5] was -3.3e-05 (inactive). Also, the slope in assay [6] was 0.00568 (inactive).
Regarding `Cc1onc(-c2ccccc2)c1C(=O)N1CCOCC1`, the cell count in assay [1] was determined as 619. For the same compound, the inhibition was -3.5% (inactive) in assay [1], -39.2% (inactive) in assay [3], 12.5% (inactive) in assay [7] and 20.9% (inactive) in assay [8]. For the same compound, in assay [2], the inhibition of aggregation was -7.5% (inactive). For the same compound, the nuclei count in assay [2] worked out at 113%; in assay [3] it was 106%. Besides, in assay [4], the fluorescence slope was -0.327 (inactive). Besides, in assay [5], the NADPH fluorescence slope is 7.5e-06 (inactive). Besides, in assay [6], the slope was 0.00368 (inactive).
Regarding `Cc1cc2c(=O)n(Cc3ccco3)c(SCC(=O)NCc3ccco3)nc2s1`, in assay [1], the cell count amounted to 502. Moreover, the inhibition was 3.1% (inactive) in assay [1], -50% (inactive) in assay [3], 14.9% (inactive) in assay [7] and 17.7% (inactive) in assay [8]. Also, the inhibition of aggregation in assay [2] was 3.2% (inactive). In addition, the nuclei count in assay [2] came to 84%; in assay [3], 82.5%. The fluorescence slope in assay [4] was -0.393 (inactive). The NADPH fluorescence slope in assay [5] is 1.9e-05 (inactive). Further, the slope in assay [6] is 0.00738 (inactive).
Take `Cc1ccc2c(c1)sc1ncc(NC(=O)c3ccccc3)c(=O)n12`: the cell count in assay [1] was determined as 324. Further, the inhibition was 2.1% (inactive) in assay [1], -27.5% (inactive) in assay [3], -16.1% (inactive) in assay [7] and -38.4% (inactive) in assay [8]. Moreover, in assay [2], the inhibition of aggregation is -14.3% (inactive). Moreover, the figures for the nuclei count in assay [2] and in assay [3] were 100% and 110%, respectively. Further, the fluorescence slope in assay [4] was -0.58 (inactive). Further, the NADPH fluorescence slope in assay [5] is 6.2e-06 (inactive). Besides, the slope in assay [6] was 0.0047 (inactive).
On to `CC(=O)Nc1ccc(S(=O)(=O)N2CCN(C(=O)CCC3CCCC3)CC2)cc1`, for which the cell count in assay [1] came out at 312. The inhibition in assay [1] is -0.8% (inactive); in assay [3] it was -42.2% (inactive); in assay [7], 24.2% (inactive); in assay [8], 10.7% (inactive). Besides, the inhibition of aggregation in assay [2] is -12.8% (inactive). Moreover, the nuclei count was 96.2% in assay [2] and 129% in assay [3]. In addition, the fluorescence slope in assay [4] was -0.581 (inactive). The NADPH fluorescence slope in assay [5] is 5.8e-05 (inactive). In assay [6], the slope was 0.00522 (inactive).
Consider `COc1ccccc1-c1nc(SCc2ccccn2)n[nH]1`, for which the cell count in assay [1] was 509. The inhibition is 8.9% (inactive) in assay [1], 32.9% (inactive) in assay [3], -21% (inactive) in assay [7] and -28.9% (inactive) in assay [8]. The inhibition of aggregation in assay [2] was 2.6% (inactive). Moreover, the nuclei count in assay [2] was 99.6%; in assay [3], 96.4%. Further, the fluorescence slope in assay [4] was -0.605 (inactive). The NADPH fluorescence slope in assay [5] is -2.8e-05 (inactive). Also, the slope in assay [6] is 0.0058 (inactive).
On to `Cc1cc(NCCN2CCOCC2)n2nc(C)c(-c3ccccc3)c2n1`, for which the cell count in assay [1] is 685. The inhibition in assay [1] was -8.9% (inactive); in assay [3], -43.4% (inactive); in assay [7] it was 4.53% (inactive); in assay [8], 3.88% (inactive). The inhibition of aggregation in assay [2] is -34.5% (inactive). In addition, the figures for the nuclei count in assay [2] and in assay [3] were 118% and 110%, respectively. Also, the fluorescence slope in assay [4] is -0.573 (inactive). Also, the NADPH fluorescence slope in assay [5] was -2.5e-05 (inactive). In assay [6], the slope was 0.00587 (inactive).
On to `CCn1c(CNc2ccc(OC)cc2)nnc1SCC(=O)c1ccc(OC)cc1`, for which the cell count in assay [1] was 544. Besides, the inhibition in assay [1] is -16.9% (inactive); in assay [3], -101% (inactive); in assay [7], 10% (inactive); in assay [8] it was 14.7% (inactive). For the same compound, the inhibition of aggregation in assay [2] is 1.8% (inactive). In addition, the nuclei count in assay [2] came out at 100%; in assay [3] it was 107%. In addition, the fluorescence slope in assay [4] is -0.502 (inactive). In assay [5], the NADPH fluorescence slope was 7.7e-06 (inactive). In addition, the slope in assay [6] was 0.00516 (inactive).
Consider `CCOC(=O)C(C)C1(O)c2ccccc2-c2ncccc21` (centres undefined), for which the cell count in assay [1] amounted to 316. Besides, the inhibition in assay [1] was 4.9% (inactive); in assay [3] it was 6.6% (inactive); in assay [7], 4.67% (inactive); in assay [8] it was 8.95% (inactive). Besides, the inhibition of aggregation in assay [2] was -6.7% (inactive). The nuclei count in assay [2] came to 117%; in assay [3], 97.7%. Also, the fluorescence slope in assay [4] was -0.296 (inactive). Further, in assay [5], the NADPH fluorescence slope was -6.5e-05 (inactive). In assay [6], the slope was 0.00533 (inactive).
As for `Cc1[nH]nc2c1C(C1CC=CCC1)C(C#N)=C(N)O2` (centres undefined), the cell count in assay [1] was 424. Further, the inhibition is 6.7% (inactive) in assay [1], -127% (inactive) in assay [3], -0.754% (inactive) in assay [7] and 40.2% (inactive) in assay [8]. Besides, the inhibition of aggregation in assay [2] is -6.7% (inactive). The figures for the nuclei count in assay [2] and in assay [3] were 99.5% and 117%, respectively. Besides, in assay [4], the fluorescence slope is -0.459 (inactive). The NADPH fluorescence slope in assay [5] was 8.5e-06 (inactive). Also, the slope in assay [6] is 0.00356 (inactive).
Turning to `CC(C)C(c1nnnn1C1CCCC1)N1CCN(C(=O)c2ccco2)CC1` (centres undefined), the cell count in assay [1] was determined as 426. The inhibition in assay [1] is 9.7% (inactive); in assay [3] it was -101% (inactive); in assay [7] it was -4.43% (inactive); in assay [8], 4.27% (inactive). Moreover, in assay [2], the inhibition of aggregation was -33.8% (inactive). Also, the nuclei count amounted to 67.7% in assay [2] and 115% in assay [3]. For the same compound, the fluorescence slope in assay [4] was -0.566 (inactive). Also, the NADPH fluorescence slope in assay [5] was -1.1e-05 (inactive). The slope in assay [6] was 0.00617 (inactive).
For the compound `Nc1[nH]nc2nc(N3CCCC3)nc(-c3ccccc3)c12`, the cell count in assay [1] was found to be 341. For the same compound, the inhibition in assay [1] was -9.5% (inactive); in assay [3] it was -53% (inactive); in assay [7], 11.8% (inactive); in assay [8], 18.8% (inactive). In assay [2], the inhibition of aggregation is 20.6% (inactive). Besides, the values for the nuclei count in assay [2] and in assay [3] were 60.5% and 117%, respectively. The fluorescence slope in assay [4] is -0.477 (inactive). Besides, the NADPH fluorescence slope in assay [5] was -3.4e-05 (inactive). The slope in assay [6] was 0.00548 (inactive).
`Cc1cnc(C(=O)Nc2ccc(N3CCN(C(=O)OC(C)(C)C)CC3)cc2)cn1`: the cell count in assay [1] was 316. Besides, the inhibition in assay [1] is 8.7% (inactive); in assay [3], -1.6% (inactive); in assay [7], -2.13% (inactive); in assay [8] it was 6.1% (inactive). The inhibition of aggregation in assay [2] was -7.1% (inactive). The nuclei count worked out at 4.4% in assay [2] and 93.1% in assay [3]. For the same compound, the fluorescence slope in assay [4] was -0.636 (inactive). Further, the NADPH fluorescence slope in assay [5] was -3.5e-05 (inactive). Further, the slope in assay [6] was 0.00617 (inactive).
With `COc1ccc(/C=N/O)cc1COc1ccc(NC(C)=O)cc1`, in assay [1], the cell count was 667. The inhibition in assay [1] is 9.6% (inactive); in assay [3], -30.3% (inactive); in assay [7], 6.34% (inactive); in assay [8] it was 10.2% (inactive). In assay [2], the inhibition of aggregation is -10.6% (inactive). The nuclei count was determined as 113% in assay [2] and 64.4% in assay [3]. Besides, in assay [4], the fluorescence slope is -0.589 (inactive). Also, the NADPH fluorescence slope in assay [5] is -1.6e-05 (inactive). Also, the slope in assay [6] is 0.00667 (inactive).
